From PubChem BioAssay AID933 (National Center for Advancing Translational Sciences (NCATS), 2007)
Records with an inconclusive call do not appear. Activity calls are given as the source filed them. Calls come from the whole dose curve; as a rule, active = well fitted activation curve with a large enough effect in the signal ratio, with a control signal flat; inconclusive = small, poorly fitted or top-dose-only effect, or a change in a side signal; inactive = flat fitted curve, though single readings scatter; the % refers to the signal ratio.

Biological target: Thyrotropin receptor (Homo sapiens) (UniProt P16473)
Sequence (P16473 whole entry, looked up): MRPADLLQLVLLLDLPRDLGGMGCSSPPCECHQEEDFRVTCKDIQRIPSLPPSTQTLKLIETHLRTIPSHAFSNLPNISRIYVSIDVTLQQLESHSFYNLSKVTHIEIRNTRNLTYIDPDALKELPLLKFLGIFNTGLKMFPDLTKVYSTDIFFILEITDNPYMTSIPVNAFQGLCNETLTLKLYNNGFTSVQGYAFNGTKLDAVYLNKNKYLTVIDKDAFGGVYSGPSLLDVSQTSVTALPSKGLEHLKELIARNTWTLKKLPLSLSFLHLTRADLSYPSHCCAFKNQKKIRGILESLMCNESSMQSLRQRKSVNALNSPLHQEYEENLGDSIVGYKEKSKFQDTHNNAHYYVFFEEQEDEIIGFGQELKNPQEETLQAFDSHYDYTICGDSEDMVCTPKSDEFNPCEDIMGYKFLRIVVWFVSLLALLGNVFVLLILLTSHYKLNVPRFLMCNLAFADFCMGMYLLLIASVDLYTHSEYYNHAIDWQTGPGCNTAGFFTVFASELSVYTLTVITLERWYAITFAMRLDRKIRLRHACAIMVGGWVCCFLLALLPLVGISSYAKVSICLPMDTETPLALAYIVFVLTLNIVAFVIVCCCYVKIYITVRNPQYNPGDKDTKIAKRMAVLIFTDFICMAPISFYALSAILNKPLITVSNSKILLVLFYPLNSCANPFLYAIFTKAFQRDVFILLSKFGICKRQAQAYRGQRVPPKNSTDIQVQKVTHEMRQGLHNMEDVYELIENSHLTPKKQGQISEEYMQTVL
Assay: Secondary Concentration-Response Assay for Agonists of the Thyroid Stimulating Hormone Receptor: HTRF Activity Detection; for activation: % of control where 0% means no effect
Conditions: HEK293-TSHR cells, cAMP HTRF ratio, 30 min; series mostly up to 91.7 µM; activation: at the top concentration
Procedure, shortened: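 cAMP accumulation was detected by antibody-based HTRF, excitation 330 nm, emissions 615 and 660 nm. Compounds acted for 30 min at room temperature on stably TSHR-transfected HEK 293 cells, with phosphodiesterase inhibitor RO 20-1724 (100 uM) in the medium.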
Potency is the fitted concentration of half-maximal effect.

activation, inactive:
CC(=O)Nc1ccc(OCc2cccc(-c3nc4ccccc4c(=O)n3Cc3ccco3)c2)cc1 6.74%
COc1ccc(S(=O)(=O)NCCC(=O)NCc2ccc(F)cc2)cc1 -0.0801% [at 0.00035 µM]
COc1ccc(O)c(-c2nc3ccccc3c(=O)n2Cc2ccccc2)c1 10.9%
COc1ccc(N2C(=O)c3ccccc3NC2c2ccc(OC)c(CSc3ccccn3)c2)cc1 (stereo unspecified) 0.621%
O=C(COC(=O)C1c2ccccc2Oc2ccccc21)Nc1ccc2c(c1)OCO2 0.151% [at 0.00035 µM]
COc1ccc(C2Nc3ccccc3C(=O)N2Cc2ccco2)cc1COc1ccc(F)cc1 (stereo unspecified) 0.829%
CCN(CC)CCN1C(=O)c2ccccc2NC1c1ccc(F)cc1 (stereo unspecified) 0.986%
CC1(C)c2ccccc2N2CCC(=O)NC21/C=C/c1ccco1 (stereo unspecified) 0.369% [at 0.00035 µM]
O=C(c1ccccc1O)N(Cc1ccccc1)Cc1cccs1 63.5%
COC(=O)c1cc(NC2c3ccccc3C(=O)N2c2cccnc2)cc(C(=O)OC)c1 (stereo unspecified) -0.103% [at 0.00035 µM]
O=C(CN1C(=O)NC2(CCCCC2)C1=O)NCCC1=CCCCC1 1.34% [at 0.00035 µM]
COc1ccc(C2Nc3ccccc3C(=O)N2C2CCCC2)cc1COc1ccc(NC(C)=O)cc1 (stereo unspecified) 29.4%
O=C1CC(c2ccco2)CC2=C1C(c1ccc(O)cc1)n1nc(C(F)(F)F)nc1N2 (stereo unspecified) 15%
Cc1cc(-n2c(C)cc(C(=O)CSc3nnnn3-c3ccc(Cl)cc3)c2C)no1 1.18% [at 0.00035 µM]
COc1ccc(C2Nc3ccccc3C(=O)N2Cc2ccccc2)cc1COc1ccc(C)cc1 (stereo unspecified) 18.2%
COc1ccc(C2Nc3ccccc3C(=O)N2CCO)cc1COc1ccc(NC(C)=O)cc1 (stereo unspecified) 5.23%
COc1ccc(C2Nc3ccccc3C(=O)N2Cc2ccco2)cc1COc1c(C)cccc1C (stereo unspecified) 1.67%
COc1ccc(C2Nc3ccccc3C(=O)N2Cc2ccccc2C)cc1COc1ccc(NC(C)=O)cc1 (stereo unspecified) 14.3%
Cc1cc(Cl)c(S(=O)(=O)Nc2ccc3c(c2)OCO3)cc1OCC(N)=O -1.33% [at 0.00035 µM]
O=C1c2ccccc2NC(c2ccc3c(c2)OCCO3)N1c1ccc2c(c1)OCCO2 (stereo unspecified) 2.01%
O=C1C2C3CCCC3=C3CCCC3C2C(=O)N1c1ccc(F)cc1 (stereo unspecified) 3.38%
COc1ccc2c(c1OC)C(=O)N1c3ccccc3C(=O)N(Cc3ccco3)C21 (stereo unspecified) 18.7%
COc1ccc(C2Nc3ccccc3C(=O)N2Cc2ccccc2)cc1COc1ccc(C#N)cc1 (stereo unspecified) 11.2%
COc1cc(C2Nc3ccccc3C(=O)N2c2ccccc2)c(Br)cc1OCC(=O)O (stereo unspecified) 0.259%
N#Cc1ccc(C(=O)N(Cc2ccco2)Cc2cccs2)cc1 4.24%
CCN(c1ccccc1)S(=O)(=O)c1ccc(Oc2ccc(-n3ccnc3)cc2)nc1 0.254% [at 0.00035 µM]
COc1ccc(CNCc2ccccc2)cc1COc1ccc(NC(C)=O)cc1 8.06%
COc1ccc2c(c1)C1(Nc3ccccc3C(=O)N1c1ccccc1)C(=O)N2 (stereo unspecified) 0.63%
COc1ccc(C2Nc3ccccc3C(=O)N2Cc2ccccc2)cc1COc1ccc(Cl)cc1 (stereo unspecified) 15.5%
Cc1nn(C)c(C)c1S(=O)(=O)N(CC(=O)Nc1nccs1)c1ccc(C(C)C)cc1 0.117% [at 0.00035 µM]
O=C1c2ccccc2N2C(=O)c3ccccc3[C@H]2N1c1ccccc1 1.36%

Potency, inactive:
O=C1c2ccccc2NC(c2ccccc2)N1Cc1ccco1 (stereo unspecified)

Potency, active:
COc1ccc(C2Nc3ccccc3C(=O)N2Cc2cccc(C(F)(F)F)c2)cc1COc1ccc(NC(C)=O)cc1 (stereo unspecified) 4.47 µM
COc1ccc(C2Nc3ccccc3C(=O)N2CCc2ccccc2)cc1COc1ccc(NC(C)=O)cc1 (stereo unspecified) 7.94 µM
CCCCN1C(=O)c2ccccc2NC1c1ccc(OC)c(COc2ccc(NC(C)=O)cc2)c1 (stereo unspecified) 20 µM
COc1ccc(C2Nc3ccc(NC(=O)CO)cc3C(=O)N2Cc2cccc(Cl)c2)cc1COc1ccc(NC(C)=O)cc1 (stereo unspecified) 5.62 µM
